# Test results taken from PubChem BioAssay (Tox21).
# Values joined by “and” are separate entries in the source; they are usually repeats but may differ in a detail not shown here. Identical values can stand only once. Inconclusive results are not listed. A call without a number means that no potency is given here. More than one record can exist for a structure, and the calls need not agree. Active and inactive are the calls of the source. Unless noted, calls follow the shape of the dose curve; as a rule, active = well fitted curve in the direction sought with a large enough effect in the repeat runs; inconclusive = weak or mixed curves; inactive = no such curve, though single readings can be large; an effect the other way counts as inactive or inconclusive.
# Legend:
# [1] = qHTS assay to identify small molecule antagonists of the estrogen related receptor (ERR) signaling pathway from Tox21 library - cell viability counter screen (AID 1224834); also: nearly all actives have a fitted effect of over 30% in size
# Procedure, shortened: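 After 17.5 h of compound exposure at 37 C, ERR cells are incubated with CellTiter-Fluor for 30 min and fluorescence intensity serves as the viability measure.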
# [2] = qHTS assay to identify small molecule agonists of the constitutive androstane receptor (CAR) signaling pathway - cell viability counter screen (AID 1224836); also: nearly all actives have a fitted effect of over 45% in size; as to viability change, negative = cytotoxic: series mostly up to about 92 µM
# Procedure, shortened: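 Cell viability multiplexed with the CAR agonist screen: CellTiter-Fluor fluorescence after 23 hr at 37 C. HepG2-CYP2B6-hCAR cells got compounds at 15 concentrations with PK11195 at 0.75 uM final.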
# [3] = qHTS assay to identify small molecule antagonists of the constitutive androstane receptor (CAR) signaling pathway - cell viability counter screen (AID 1224837); also: nearly all actives have a fitted effect of over 45% in size; as to activity change, negative = cytotoxicity: series mostly up to about 92 µM
# Procedure, shortened: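 Counter screen run in HepG2-CYP2B6-hCAR cells: 4 hr settle, compound titration (15 concentrations) with 50 nM CITCO, 23 hr at 37 C/5% CO2, CellTiter-Fluor fluorescence.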
# [4] = target: Nuclear receptor subfamily 1 group I member 3 (Homo sapiens) (UniProt Q14994); experiment: qHTS assay to identify small molecule antagonists of the constitutive androstane receptor (CAR) signaling pathway (AID 1224838);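 also: HepG2 cells stably expressing hCAR with CYP2B6 luciferase reporter stimulated by CITCO; nearly all actives have a fitted effect of over 40% in size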
# Nuclear receptor subfamily 1 group I member 3 (Homo sapiens), sequence (Q14994 whole entry, looked up): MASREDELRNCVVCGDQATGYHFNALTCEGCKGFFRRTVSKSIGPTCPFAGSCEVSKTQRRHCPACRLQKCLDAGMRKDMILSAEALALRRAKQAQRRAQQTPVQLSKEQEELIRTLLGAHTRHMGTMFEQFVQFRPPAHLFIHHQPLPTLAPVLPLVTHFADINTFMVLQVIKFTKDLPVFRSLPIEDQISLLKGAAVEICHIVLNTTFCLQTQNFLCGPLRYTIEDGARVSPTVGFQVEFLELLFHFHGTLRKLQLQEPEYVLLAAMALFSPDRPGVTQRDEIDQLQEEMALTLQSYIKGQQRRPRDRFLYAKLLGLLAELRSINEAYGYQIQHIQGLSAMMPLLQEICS
# Procedure, shortened: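 Cell line: HepG2 double-stable for hCAR and CYP2B6-2.2kb reporter. Agonist: CITCO, 50 nM final. Compounds: 15 concentrations, 24 h, 37 C. Detection: ONE-Glo luminescence.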
# [5] = target: Nuclear receptor subfamily 1 group I member 3 (Homo sapiens) (UniProt Q14994); experiment: qHTS assay to identify small molecule agonists of the constitutive androstane receptor (CAR) signaling pathway (AID 1224839); also: nearly all actives have a fitted effect of over 15% in size;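 as to activation: HepG2 cells stably carrying human CAR and a CYP2B6 luciferase reporter; series mostly up to about 92 µM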
# Procedure, shortened: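 Luminescent ONE-Glo read-out after 24 hr, 37 C exposure of double-stable HepG2-CYP2B6-hCAR reporter cells to a 15-point compound series, in the presence of 0.75 uM PK11195 (final).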
# [6] = qHTS assay to identify small molecule antagonists of the estrogen related receptor signaling pathway with the pleiotropic PPARgamma coactivator (PGC) from Tox21 10K library - cell viability counter screen (AID 1224840; active = well fitted cell-killing curve with a large enough effect in the repeat runs, not every such curve was filed as active; also: nearly all actives have a fitted effect of over 40% in size)
# Procedure, shortened: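 Following seeding of 2,000 PGC/ERR cells/well and 6 hours' incubation, test compounds were delivered in DMSO. The plates then sat 17.5 hours at 37 C before a fluorogenic live-cell protease reagent (CellTiter-Fluor) was read after 30 min.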
# [7] = target: Luciferin 4-monooxygenase (Photinus pyralis) (UniProt P08659); experiment: qHTS assay to identify small molecule inhibitors of firefly luciferase (AID 1224835); also: nearly all actives have a fitted effect of over 25% in size
# Luciferin 4-monooxygenase (Photinus pyralis), sequence (P08659 whole entry, looked up): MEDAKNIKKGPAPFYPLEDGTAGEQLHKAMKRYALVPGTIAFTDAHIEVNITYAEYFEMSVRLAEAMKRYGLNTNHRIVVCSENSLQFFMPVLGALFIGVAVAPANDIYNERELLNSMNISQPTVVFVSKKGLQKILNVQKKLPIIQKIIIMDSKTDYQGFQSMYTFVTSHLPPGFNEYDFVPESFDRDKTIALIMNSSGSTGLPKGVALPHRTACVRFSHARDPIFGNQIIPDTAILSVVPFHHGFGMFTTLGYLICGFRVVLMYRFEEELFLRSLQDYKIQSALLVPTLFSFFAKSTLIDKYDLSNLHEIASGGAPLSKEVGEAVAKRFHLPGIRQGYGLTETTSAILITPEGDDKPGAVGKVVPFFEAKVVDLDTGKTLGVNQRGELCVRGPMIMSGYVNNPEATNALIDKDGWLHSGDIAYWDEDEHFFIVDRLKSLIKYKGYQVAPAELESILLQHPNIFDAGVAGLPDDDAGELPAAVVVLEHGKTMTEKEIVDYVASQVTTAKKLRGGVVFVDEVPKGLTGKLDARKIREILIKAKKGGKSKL
# Procedure, shortened: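 Inhibition of purified Photinus luciferase is measured by luminescence. Substrate levels (D-luciferin, ATP) sit at their KM values. Each compound is tested in a concentration series.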
# [8] = qHTS assay to identify small molecule agonists of the estrogen related receptor signaling pathway with the pleiotropic PPARgamma coactivator (PGC) from Tox21 10K library (AID 1224842); also: nearly all actives have a fitted effect of over 15% in size
# Procedure, shortened: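 Luminescence from One-Glo (30 min, room temperature) measured after PGC/ERR cells had 18 h at 37 C with pinned compound (23 nL in DMSO). Cells had been seeded at 2,000 per well and pre-incubated 6 h.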
# [9] = qHTS assay to identify small molecule antagonists of the estrogen related receptor signaling pathway with the pleiotropic PPARgamma coactivator (PGC) from Tox21 10K library (AID 1224841; call rule not given here; also: actives are mostly falling curves and most rising ones were filed inactive; nearly all actives have a fitted effect of over 50% in size)
# Procedure, shortened: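 qHTS antagonist format: PGC/ERR cells, 2k/well, compound in DMSO by pin transfer after 6 h attachment, 18 h treatment at 37 C, One-Glo luminescence read at 30 min.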
# Potency is read from the fitted curve at half-maximal effect.
structure (smiles),measurement,setting,value
CCCCCC[N+](=O)[O-],Potency,[1],inactive
same,Potency,[2],inactive
same,Potency,[3],inactive
same,Potency,[4],inactive
same,Potency,[5],inactive
same,Potency,[6],inactive
COP(=S)(OC)Oc1ccc([N+](=O)[O-])cc1Cl,Potency,[1],48.6 µM (active)
same,Potency,[7],35.6 µM (active)
same,Potency,[4],inactive
same,Potency,[8],inactive
C=CCC1([C@H](C)CCC)C(=O)NC(=O)NC1=O,Potency,[1],inactive
same,Potency,[2],inactive
same,Potency,[3],inactive
same,Potency,[4],inactive
same,Potency,[5],inactive
CCOC(=O)C(Cl)C(C)=O (stereo not drawn),Potency,[1],inactive
same,Potency,[7],inactive
same,Potency,[2],inactive
same,Potency,[3],inactive
same,Potency,[6],inactive
Nc1ccc(N=Nc2ccc(-c3ccc(N=Nc4c(S(=O)(=O)O)cc5cc(S(=O)(=O)O)c(N=Nc6ccccc6)c(O)c5c4N)cc3)cc2)c(N)c1,Potency,[1],31.3 µM (active)
same,Potency,[7],20.4 µM (active)
same,Potency,[2],inactive
same,Potency,[4],inactive
same,Potency,[6],35.1 µM (active)
NCCCNCCCN,Potency,[1],inactive
same,Potency,[2],inactive
same,Potency,[3],inactive
same,Potency,[4],inactive
same,Potency,[5],inactive
CCCC(Cn1cncn1)c1ccc(Cl)cc1Cl (stereo not drawn),Potency,[1],54.5 µM (active)
same,Potency,[7],inactive
same,Potency,[2],inactive
same,Potency,[4],inactive
same,Potency,[5],61.1 µM (active)
same,Potency,[8],inactive
COc1cc(Cl)c(OC)cc1Cl,Potency,[1],inactive
same,Potency,[7],inactive
same,Potency,[2],inactive
same,Potency,[3],inactive
same,Potency,[8],inactive
CCCCN(N=O)C(=N)N[N+](=O)[O-],Potency,[1],inactive
same,Potency,[2],inactive
same,Potency,[3],inactive
same,Potency,[4],31.3 µM (active)
same,Potency,[5],inactive
Nc1nc(=S)[nH][nH]1,Potency,[1],inactive
same,Potency,[7],inactive
same,Potency,[2],inactive
same,Potency,[3],inactive
same,Potency,[6],inactive
same,Potency,[8],inactive
CCn1cc[n+](C)c1,Potency,[1],inactive and 30.9 µM (active)
same,Potency,[7],inactive
same,Potency,[6],inactive and 55 µM (active)
Cc1ccc2ccccc2c1,Potency,[1],inactive
same,Potency,[7],inactive
same,Potency,[2],inactive
same,Potency,[3],inactive
same,Potency,[6],inactive
same,Potency,[8],inactive
S=C=NCc1ccccc1,Potency,[1],inactive
same,Potency,[7],inactive
same,Potency,[2],inactive
same,Potency,[5],inactive
same,Potency,[6],inactive
same,Potency,[8],inactive
Clc1cc(C(Cl)(Cl)Cl)cnc1Cl,Potency,[1],inactive
same,Potency,[7],inactive
same,Potency,[2],43.3 µM (active)
same,Potency,[6],inactive
same,Potency,[9],inactive
same,Potency,[8],inactive
CCOC(=O)[C@]1(c2ccccc2)Oc2ccccc2[C@@H]1N,Potency,[1],inactive
same,Potency,[7],inactive
same,Potency,[5],inactive
same,Potency,[6],inactive
Cc1ccc(-c2c(Cl)nc(C#N)n2S(=O)(=O)N(C)C)cc1,Potency,[1],54.4 µM (active)
same,Potency,[7],35.6 µM (active)
same,Potency,[5],inactive
O=C(Nc1ccccc1)Nc1ccnc(Cl)c1,Potency,[1],43.3 µM (active)
same,Potency,[7],15.9 µM (active)
same,Potency,[2],48.6 µM (active)
same,Potency,[8],inactive
CN1[C@@H]2CC[C@H]1CC(OC(=O)c1cc(Cl)cc(Cl)c1)C2 (stereo partly drawn),Potency,[1],inactive
same,Potency,[7],inactive
same,Potency,[2],inactive
same,Potency,[3],inactive
same,Potency,[6],inactive
CN1C(=O)C(O)N=C(c2ccccc2)c2cc(Cl)ccc21 (stereo not drawn),Potency,[1],inactive
same,Potency,[7],inactive
same,Potency,[2],inactive
same,Potency,[3],inactive
same,Potency,[8],inactive
CC(=O)NC1CCSC1=O (stereo not drawn),Potency,[1],inactive
same,Potency,[7],inactive
same,Potency,[2],inactive
same,Potency,[3],inactive
same,Potency,[6],inactive
same,Potency,[9],inactive
same,Potency,[8],inactive
Brc1ccc(Oc2ccccc2)cc1,Potency,[1],inactive
same,Potency,[7],inactive
same,Potency,[2],inactive
same,Potency,[3],inactive
same,Potency,[9],inactive
same,Potency,[8],885 nM (active) and inactive
C/C(=C\c1ccccc1)[N+](=O)[O-],Potency,[1],27.3 µM (active)
same,Potency,[3],30.6 µM (active)
same,Potency,[4],24.3 µM (active)
same,Potency,[5],inactive
same,Potency,[9],30.6 µM (active)
same,Potency,[8],inactive
CCCCN=C=O,Potency,[1],inactive
same,Potency,[2],inactive
same,Potency,[3],inactive
same,Potency,[6],inactive
same,Potency,[9],inactive
same,Potency,[8],inactive
CO[C@@H]1[C@H](OC(=O)NC(=O)CCl)CC[C@]2(CO2)[C@H]1[C@@]1(C)O[C@@H]1CC=C(C)C,"viability change, negative = cytotoxic",[1],-3.88% [at 19 µM] (inactive)
same,"viability change, negative = cytotoxic",[2],-5.35% [at 19 µM] (inactive)
same,"activity change, negative = cytotoxicity",[3],-18.3% [at 19 µM] (inactive)
same,activation,[5],-1.38% [at 19 µM] (inactive)
same,activation,[8],-7.49% [at 19 µM] (inactive)
CCc1ccc(C(=O)NN(C(=O)c2cc(C)cc(C)c2)C(C)(C)C)cc1,Potency,[1],8.63 µM (active)
same,Potency,[4],inactive
same,Potency,[6],inactive
same,Potency,[9],30.6 µM (active)
same,Potency,[8],inactive
CCC(COC(=O)c1cc(OC)c(OC)c(OC)c1)(c1ccccc1)N(C)C (stereo not drawn),Potency,[7],inactive
same,Potency,[2],inactive
same,Potency,[3],inactive
same,Potency,[4],inactive
CN1C(=O)NC(=O)C(C)(C2=CCCCC2)C1=O (stereo not drawn),Potency,[1],inactive
same,Potency,[2],inactive
same,Potency,[3],inactive
same,Potency,[5],inactive
ClCC(Br)CBr (stereo not drawn),Potency,[1],inactive
same,Potency,[2],inactive
same,Potency,[3],inactive
same,Potency,[6],inactive
COC1=CC(=O)O[C@@H](CCc2ccccc2)C1,Potency,[1],inactive
same,Potency,[2],inactive
same,Potency,[3],inactive
same,Potency,[4],inactive
same,Potency,[5],56.7 µM (active)
same,Potency,[6],inactive
same,Potency,[8],inactive
